Experimental data published in PubChem BioAssay.
Where “and” joins values, the source holds several entries; their conditions need not be identical. Equal entries are not always repeated. Calls of active or inactive are those of the source. Rule as the data show it, unless noted: active = inhibition above about 80%; inactive = the rest.

Tests used:
[1] = growth inhibition, single agents and combos, ICB984, cell-based, cisplatin or BGB combos, synergistic combos for chromothripsis tumors (AID 1671451; call rule not given here;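 also: cells exposed for 96 hours before readout; 0% = vehicle DMSO and 100% = killing by high DMSO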); details: ICB984 medulloblastoma cells, drug combinations, stronger effect = higher value
[2] = growth inhibition, single agents and combos, LFS_MB_1R, cell-based, cisplatin or BGB combos, synergistic combos for chromothripsis tumors (AID 1671452); details: LFS_MB_1R medulloblastoma cells, stronger effect = higher value;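 also: cells exposed for 96 hours before readout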
[3] = growth inhibition, single agents and combos, HTB85, cell-based, BGB or cisplatin IC20 combos, synergistic combos for chromothripsis tumors (AID 1671453); details: HTB85 osteosarcoma cells, drug combinations, stronger effect = higher value;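 also: cells exposed for 96 hours before readout; 0% = vehicle DMSO and 100% = high DMSO killing control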
[4] = growth inhibition, single agents and combos, CRL2098, cell-based, BGB or cisplatin IC20 combos, synergistic combos for chromothripsis tumors (AID 1671454); details: CRL2098 osteosarcoma cells, drug combinations, stronger effect = higher value;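 also: cells exposed for 96 h before readout; 0% = vehicle DMSO and 100% = killing by high DMSO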
[5] = growth inhibition, single agents and combos, HD-MB03, cell-based, BGB or cisplatin IC20 combos, synergistic combos for chromothripsis tumors (AID 1671455; in the data active = inhibition above about 83%;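 also: 0% = vehicle DMSO and 100% = high DMSO as cytotoxic control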); details: HD-MB03 medulloblastoma cells, stronger effect = higher value
[6] = growth inhibition, single agents and combos, UWB1.289, cell-based, BGB or cisplatin combos, synergistic combos for chromothripsis tumors (AID 1671456); details: UWB1.289 ovarian carcinoma cells, stronger effect = higher value;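 also: cells exposed to compound for four days; 0% = vehicle DMSO and 100% = killing by high DMSO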
[7] = growth inhibition, single agents and combos, LFS_MB_2R, cell-based, cisplatin combos, synergistic combos for chromothripsis tumors (AID 1671457); details: LFS_MB_2R medulloblastoma cells, stronger effect = higher value;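 also: cells exposed to compound for four days before readout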
[8] = growth inhibition, MDA-MB-436, cell-based, BGB or cisplatin combos, synergistic combos for chromothripsis tumors (AID 1671458; call rule not given here;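 also: cells exposed for 96 hours; 0% = vehicle DMSO and 100% = killing by high DMSO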); details: MDA-MB-436 breast carcinoma growth inhibition, drug combinations, stronger effect = higher value
[9] = UWB1.289_BRCA1 ovarian cancer growth, cell-based, BGB or cisplatin combinations (AID 1671459); details: UWB1.289 BRCA1 ovarian carcinoma, drug combinations, stronger effect = higher value
[10] = BT084 cell growth, single and combined drugs, ICGC_MB145, cisplatin and BGB IC40 combos (AID 1671461); details: BT084 medulloblastoma cells, drug combinations, stronger effect = higher value;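 also: cells exposed to drugs for 96 hours; 0% = vehicle DMSO and 100% = high DMSO full killing control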
[11] = RCMB18 cell growth, single agent and combined, cisplatin and BGB IC40 combos (AID 1671462); details: RCMB18 medulloblastoma cells, stronger effect = higher value;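 also: cells exposed to compound for four days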
[12] = CRL1545 cell growth, single agent and combined, cisplatin and BGB IC20 combos (AID 1671464); details: CRL1545 osteosarcoma cells, stronger effect = higher value;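 also: cells exposed to compound for 96 hours before readout; 0% = vehicle DMSO and 100% = high DMSO killing control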
[13] = measured here: combination with cisplatin, at 0.5 µM
[14] = measured here: combination with cisplatin, at 5 µM

C[C@@]1(c2nc3c(C(N)=O)cccc3[nH]2)CCCN1
inhibition ([1]; BGB IC40 combo, at 0.005 µM): -45.8% and -18.7% | inhibition ([1]; BGB IC40 combo, at 0.05 µM): -19.5% and -39.6% | inhibition ([1]; at 0.5 µM): -17.4% (inactive) and -39% (inactive) | inhibition ([1]; cisplatin combo, at 0.05 µM): -25.6% and -44.6% | inhibition ([1]; cisplatin combo, at 0.5 µM): -23.4% and -27.8% | inhibition ([1]; cisplatin combo, at 5 µM): -25.3% and -24.6% | inhibition ([1]; measured here: 5 uM single agent, at 5 µM): -15.1% and -18.4% | inhibition ([2]; at 0.5 µM): -10.8% (inactive) and -21.8% (inactive) | inhibition ([2]; measured here: combination with BGB IC40, at 0.05 µM): 5.8% and -13.2% | inhibition [2, 13]: -30.9% and -32.1% | inhibition [2, 14]: -34.7% and -78.6% | inhibition ([3]; at 0.5 µM): -28.2% (inactive) and -8.28% (inactive) | inhibition ([3]; measured here: with BGB IC20, at 0.5 µM): -26.4% and -15.6% | inhibition ([3]; measured here: with BGB IC20, at 5 µM): -37.2% and -23.1% | inhibition ([3]; measured here: with cisplatin IC20, at 0.5 µM): -25.2% and -2.08% | inhibition ([3]; measured here: with cisplatin IC20, at 5 µM): -5% and -37.1% | inhibition ([3]; single agent, at 5 µM): -8.07% and -11.2% | inhibition ([4]; at 0.5 µM): -55.3% (inactive) and -67.8% (inactive) | inhibition ([4]; measured here: combination with BGB at IC20, at 0.5 µM): -51.9% and -45% | inhibition ([4]; measured here: combination with cisplatin at IC20, at 0.5 µM): -90.3% and -100% | inhibition ([5]; at 0.5 µM): -10.9% (inactive) and -9.85% (inactive) | inhibition ([5]; measured here: combo with BGB at IC20, at 0.5 µM): -9.31% and -21.4% | inhibition ([5]; measured here: combo with cisplatin at IC20, at 0.5 µM): -20.2% and -6.83% | inhibition ([6]; at 0.5 µM): -10.2% (inactive) and 3.78% (inactive) | inhibition ([6]; measured here: inhibition with BGB combination, at 0.05 µM): -8.84% and -23.2% | inhibition ([6]; measured here: inhibition with cisplatin combination, at 0.05 µM): -15.9% and -9.39% | inhibition ([7]; at 0.5 µM): -15.2% (inactive) and -24.4% (inactive) | inhibition [7, 13]: -24.8% and -30.4% | inhibition [7, 14]: -13.3% and -26.2% | inhibition ([8]; at 0.5 µM): 4.59% (inactive) and -23.4% (inactive) | inhibition ([8]; measured here: BGB combination, at 0.5 µM): -1.87% and -40.7% | inhibition ([8]; measured here: BGB combination, at 5 µM): 2.42% and -13.4% | inhibition ([8]; measured here: cisplatin combination, at 0.5 µM): -2.04% and -27.9% | inhibition ([8]; measured here: cisplatin combination, at 5 µM): -0.972% and -36.3% | inhibition ([9]; BGB combination, concentration series, at 5 µM): -24.7% and -7.53% | inhibition ([9]; at 0.5 µM): -10.7% (inactive) and -7.52% (inactive) | inhibition ([9]; cisplatin combination, concentration series, at 5 µM): -27.7% and -31.9% | inhibition ([10]; at 0.5 µM): -3.53% (inactive) and 6.53% (inactive) | inhibition ([10]; cisplatin combination, at 0.5 µM): -17.4% and -25.6% | inhibition ([10]; cisplatin combination, at 5 µM): -105% and -12.9% | inhibition ([10]; measured here: BGB IC40 combination 0.05 uM, at 0.05 µM): -13.2% and 18.5% | inhibition ([10]; single agent, at 5 µM): 2.42% and -15% | inhibition ([11]; at 0.5 µM): -29.1% (inactive) and -18.3% (inactive) | inhibition ([11]; cisplatin combo, at 5 µM): -12.7% and -24.7% | inhibition ([11]; measured here: BGB IC40 combination, at 0.05 µM): 9.85% and -28.2% | inhibition [11, 13]: -32.2% and 3.58% | inhibition ([11]; single agent, at 5 µM): -6.99% and -21% | inhibition ([12]; at 0.5 µM): -24.4% (inactive) and -51.1% (inactive) | inhibition ([12]; measured here: with BGB IC20 combination, at 0.5 µM): -33.5% and -35.5% | inhibition ([12]; measured here: with cisplatin IC20 combination, at 0.5 µM): -21.8% and -61.5% | inhibition ([12]; single agent, at 0.05 µM): -21.6% and -35.7% | inhibition ([12]; single agent, at 5 µM): 11.5% and 14.2%
